Test [1] deals with Progesterone receptor (Homo sapiens) (UniProt P06401). Kind of test: qHTS assay to identify small molecule agonists of the progesterone receptor (PR) signaling pathway (AID 1346784; calls by dose curve; note: nearly all actives have a fitted effect of over 30% in size). The method in brief: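 HEK 293T PR-UAS-bla reporter cells, 2% charcoal-stripped FBS; 6 hr settle at 37C/5% CO2, compound (DMSO) 16 hr, LiveBLAzer B/G FRET substrate 2 hr RT, fluorescence intensity read.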
(Quantitative high-throughput screening tests each substance at several concentrations.)

The target is the same in test [2]. As to the kind of experiment: qHTS assay to identify small molecule antagonists of the progesterone receptor (PR) signaling pathway (AID 1346795; active = well fitted inhibition curve with a large enough effect in the signal ratio in the repeat runs, not every such curve was filed as active; the % refers to the signal ratio). The method in brief:
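Beta-lactamase reporter, HEK293T PR-UAS-bla line; 2% charcoal-stripped FBS; 6 hr pre-incubation, 37C/5% CO2. Compound + R5020 1 nM final, 16 hr. LiveBLAzer B/G FRET substrate, 2 hr RT; fluorescence intensity read.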

Test [3] in a line: qHTS assay to identify small molecule agonists of the progesterone receptor (PR) signaling pathway - cell viability counter screen (AID 1346799; calls by dose curve; note: nearly all actives have a fitted effect of over 45% in size). The method in brief: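 HEK293T PR-UAS-bla, 3,000 cells/well, 2% charcoal-stripped FBS; 6 h settle, compound 16 h at 37C/5% CO2; LiveBLAzer 2 h RT, then CellTiter-Glo 30 min RT, luminescence read.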
Test [4] can be described thus: qHTS assay to identify small molecule antagonists of the TGF-beta/Smad signaling pathway - cell viability counter screen (AID 1346824). Note: nearly all actives have a fitted effect of over 50% in size. In outline:
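SBE-bla HEK 293T cells were plated overnight at 37 C, then given compounds in DMSO plus TGF-beta1 (added as 0.25 ng/mL solution) for 5 hr. After the bla read, CellTiter-Glo was added to the same wells and luminescence read after 30 min at room temperature.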

The nature of test [5]: qHTS assay to identify small molecule agonists of the TGF-beta/Smad signaling pathway - cell viability counter screen (AID 1346829). Note: top concentration of the series differs between compounds; nearly all actives have a fitted effect of over 45% in size. The method in brief: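 Here the cytotoxicity of library compounds is measured in SBE-bla HEK 293T cells treated for 5 hr, using CellTiter-Glo added to wells already read for the beta-lactamase reporter.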
Test [6] is described as follows: qHTS assay to identify small molecule agonists of the TGF-beta/Smad signaling pathway (AID 1346859; active = well fitted activation curve with a large enough effect in the signal ratio in the repeat runs, not every such curve was filed as active; the % refers to the signal ratio; note: series mostly up to about 77 µM). In outline: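 Read-out: fluorescence at 460 and 530 nm (405 nm excitation) after a 2 hr room-temperature incubation with beta-lactamase FRET substrate. SBE-bla HEK 293T cells had been treated with test compounds for 5 hr at 37 C.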
Test [7] concerns the target Thyrotropin-releasing hormone receptor (Homo sapiens) (UniProt P34981). As to the kind of experiment: qHTS assay to identify small molecule antagonists of the thyrotropin-releasing hormone receptor (TRHR) signaling pathway (AID 1346877; active = well fitted inhibition curve with a large enough effect in the repeat runs, not every such curve was filed as active; note: series mostly up to about 51 µM). In outline: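 Overnight-plated (18 h, 37 °C) HEK293 cells expressing TRHR were dye-loaded 2 h, treated with compound, then stimulated with TRH at 1 nM final. Fluorescence intensity was captured every second for 3 min.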

Test [8] has the same target. Kind of test: qHTS assay to identify small molecule agonists of the thyrotropin-releasing hormone receptor (TRHR) signaling pathway (AID 1346891; calls by dose curve;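 note: HEK293 cells expressing TRHR with calcium dye readout; series mostly up to about 58 µM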). In outline:
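HEK293/TRHR cells, 1500 per well, 18 h 37 °C; Ca dye 2 h 37 °C; pin-tool compound addition (agonist mode); kinetic fluorescence 3 min, 1 s reads; 15 concentrations, triplicate.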

A short description of test [9]: Human pregnane X receptor (PXR) small molecule agonists, qHTS cell viability counter screen (AID 1346977). Note: nearly all actives have a fitted effect of over 50% in size. In outline:
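Fluorescence read-out (CellTiter-Fluor) of viability in PXR-Luc HepG2 cells, multiplexed with the luciferase agonist read. Compounds in DMSO added after 5hr plating; 24hr total exposure at 37C, 5% CO2.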

Test [10] in a line: Caspase-3/7 induction in HepG2 cells by small molecules, qHTS assay (AID 1346978). Note: nearly all actives have a fitted effect of over 15% in size. The method in brief:
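Wild-type HepG2 cells (2,000/well) were settled 5 h at 37 C, 5% CO2, then exposed to compounds in DMSO for 17 h. Caspase-3/7 activity was read by luminescence 30 min after adding Caspase-Glo 3/7 reagent at room temperature.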

Test [11] is described as follows: Caspase-3/7 induction in CHO-K1 cells by small molecules, qHTS cell viability counter screen (AID 1346979). Note: nearly all actives have a fitted effect of over 35% in size. In outline: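 CHO-K1 wt, 1,500 cells/well; 5hr pre-incubation 37C/5% CO2; compound pin transfer (DMSO); 16hr exposure; CellTiter-Fluor added, 1hr, fluorescence read.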
The nature of test [12]: Caspase-3/7 induction in CHO-K1 cells by small molecules, qHTS assay (AID 1346980). Note: nearly all actives have a fitted effect of over 15% in size. In outline:
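Wild-type cells were seeded at 1,500 per well and settled 5 hr at 37 C, 5% CO2, then exposed to DMSO-dissolved compounds for 17 hr. Caspase-Glo 3/7 reagent was added, and luminescence was read after 30min at room temperature.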

A short description of test [13]: Caspase-3/7 induction in HepG2 cells by small molecules, qHTS cell viability counter screen (AID 1346981). Note: series mostly up to about 92 µM; nearly all actives have a fitted effect of over 30% in size. In outline: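 Treatment of HepG2 cells with DMSO-delivered compounds ran 16 hr at 37 C following a 5-hr pre-incubation of 2,000 cells/well. CellTiter-Fluor fluorescence, read after 1 hr, served as the viability measure in a qHTS format.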
The target in test [14] is Acetylcholinesterase (Homo sapiens) (UniProt P22303). Kind of test: Acetylcholinesterase (AChE) small molecule antagonists: colormetric cell-based qHTS assay (AID 1347395; calls by dose curve; note: nearly all actives have a fitted effect of over 30% in size). The method in brief:
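SH-SY5Y cells; cpd 30 min 37 C; + DTNB/acetylthiocholine, 90 min 37 C; colorimetric thiocholine read; qHTS.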

For test [15] the target is unchanged. Kind of test: Acetylcholinesterase (AChE) small molecule antagonists: enzyme-based qHTS assay (AID 1347397; calls by dose curve; note: nearly all actives have a fitted effect of over 55% in size). The settings on record: Potency: AChE enzyme activity inhibition. The method in brief:
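Tox21 library chemicals are tested in qHTS format against recombinant human AChE. The enzyme, dispensed at 50 mU/mL, sits with compound for 30 min at room temperature. A DTNB–acetylthiocholine cocktail follows, and colour is read after 10 min.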

The nature of test [16]: qHTS assay to identify small molecule antagonists of the progesterone receptor (PR) signaling pathway - cell viability counter screen (AID 1346798). Note: series mostly up to about 92 µM; nearly all actives have a fitted effect of over 50% in size. In outline:
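Luminescence readout (CellTiter-Glo, 30 min, RT) of viability in PR-UAS-bla HEK293T cells exposed to compound and R5020 agonist for 16 hr at 37C, 5% CO2; run in the same wells as the beta-lactamase reporter read.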

Test [17] concerns the target Nuclear receptor subfamily 1 group I member 2 (Homo sapiens) (UniProt O75469). As to the kind of experiment: Human pregnane X receptor (PXR) small molecule agonists, qHTS assay (AID 1346982). Note: nearly all actives have a fitted effect of over 35% in size. Note: potency is the fitted concentration of half-maximal effect. The method in brief: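 Stable HepG2 line reporting PXR-mediated CYP3A4 expression via luciferase. Treatment: 24 hr with compounds in DMSO at 37 C. Detection: ONE-Glo luminescence.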

This passage reports Potency and outcome results from PubChem BioAssay (Tox21).

A number with no mark means an inactive call. Inconclusive results are not listed. Active and inactive are the calls of the source. Unless noted, calls come from the whole dose curve; as a rule, active = well fitted curve in the direction sought with a large enough effect in the repeat runs; inconclusive = weak or mixed curves; inactive = no such curve, though single readings can be large; an effect the other way counts as inactive or inconclusive.

Sequence of Acetylcholinesterase (Homo sapiens) (P22303 whole entry, looked up): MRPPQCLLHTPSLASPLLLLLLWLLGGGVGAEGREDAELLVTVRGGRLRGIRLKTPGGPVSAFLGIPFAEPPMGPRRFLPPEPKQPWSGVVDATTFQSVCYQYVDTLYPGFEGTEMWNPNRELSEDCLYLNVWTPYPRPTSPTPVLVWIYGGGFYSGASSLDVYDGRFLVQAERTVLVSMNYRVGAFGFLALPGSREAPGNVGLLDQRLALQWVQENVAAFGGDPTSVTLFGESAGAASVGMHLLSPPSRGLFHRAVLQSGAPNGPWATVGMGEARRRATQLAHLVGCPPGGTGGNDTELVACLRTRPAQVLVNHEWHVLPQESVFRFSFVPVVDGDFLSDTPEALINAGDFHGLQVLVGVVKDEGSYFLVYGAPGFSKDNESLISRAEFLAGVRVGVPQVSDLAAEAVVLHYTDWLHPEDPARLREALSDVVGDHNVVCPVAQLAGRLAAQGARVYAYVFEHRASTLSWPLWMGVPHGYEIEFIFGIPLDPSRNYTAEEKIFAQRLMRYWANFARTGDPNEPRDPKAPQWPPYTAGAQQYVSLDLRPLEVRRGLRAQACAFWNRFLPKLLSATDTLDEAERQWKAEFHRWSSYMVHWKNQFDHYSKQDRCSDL
Sequence of Nuclear receptor subfamily 1 group I member 2 (Homo sapiens) (O75469 whole entry, looked up): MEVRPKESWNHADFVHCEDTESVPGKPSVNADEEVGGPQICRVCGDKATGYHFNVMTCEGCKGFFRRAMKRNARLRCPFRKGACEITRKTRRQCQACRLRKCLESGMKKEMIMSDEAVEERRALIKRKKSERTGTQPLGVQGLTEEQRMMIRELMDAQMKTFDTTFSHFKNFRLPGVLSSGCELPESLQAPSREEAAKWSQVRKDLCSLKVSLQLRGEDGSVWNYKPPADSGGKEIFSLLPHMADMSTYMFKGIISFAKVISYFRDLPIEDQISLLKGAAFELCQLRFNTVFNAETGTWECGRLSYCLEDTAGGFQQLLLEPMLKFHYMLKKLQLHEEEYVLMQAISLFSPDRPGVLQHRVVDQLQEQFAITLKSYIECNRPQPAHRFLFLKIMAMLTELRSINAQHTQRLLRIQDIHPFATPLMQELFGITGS
Sequence of Progesterone receptor (Homo sapiens) (P06401 whole entry, looked up): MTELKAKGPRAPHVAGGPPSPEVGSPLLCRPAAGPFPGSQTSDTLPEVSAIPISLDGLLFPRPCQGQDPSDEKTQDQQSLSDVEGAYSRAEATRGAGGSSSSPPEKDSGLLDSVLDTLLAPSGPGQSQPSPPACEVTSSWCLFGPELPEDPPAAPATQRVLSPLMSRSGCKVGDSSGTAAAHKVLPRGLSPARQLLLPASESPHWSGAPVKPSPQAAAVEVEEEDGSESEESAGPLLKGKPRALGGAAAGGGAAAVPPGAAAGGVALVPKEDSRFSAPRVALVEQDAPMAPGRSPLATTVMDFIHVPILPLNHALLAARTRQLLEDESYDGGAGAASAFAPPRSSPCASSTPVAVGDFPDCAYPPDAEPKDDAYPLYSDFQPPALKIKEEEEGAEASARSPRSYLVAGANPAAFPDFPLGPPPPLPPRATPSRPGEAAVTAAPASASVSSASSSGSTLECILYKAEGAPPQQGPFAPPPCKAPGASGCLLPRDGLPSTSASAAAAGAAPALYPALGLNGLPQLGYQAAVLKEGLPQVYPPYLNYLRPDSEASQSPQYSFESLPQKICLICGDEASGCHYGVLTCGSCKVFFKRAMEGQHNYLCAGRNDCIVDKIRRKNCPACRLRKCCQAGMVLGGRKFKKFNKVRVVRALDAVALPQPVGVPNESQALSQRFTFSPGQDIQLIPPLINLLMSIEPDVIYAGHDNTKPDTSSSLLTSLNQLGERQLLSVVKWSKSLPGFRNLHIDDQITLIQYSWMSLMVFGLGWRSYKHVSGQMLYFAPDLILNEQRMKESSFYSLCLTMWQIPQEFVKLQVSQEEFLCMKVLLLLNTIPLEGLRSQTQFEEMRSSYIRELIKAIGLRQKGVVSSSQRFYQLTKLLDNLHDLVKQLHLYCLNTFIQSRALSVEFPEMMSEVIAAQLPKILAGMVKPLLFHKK
Sequence of Thyrotropin-releasing hormone receptor (Homo sapiens) (P34981 whole entry, looked up): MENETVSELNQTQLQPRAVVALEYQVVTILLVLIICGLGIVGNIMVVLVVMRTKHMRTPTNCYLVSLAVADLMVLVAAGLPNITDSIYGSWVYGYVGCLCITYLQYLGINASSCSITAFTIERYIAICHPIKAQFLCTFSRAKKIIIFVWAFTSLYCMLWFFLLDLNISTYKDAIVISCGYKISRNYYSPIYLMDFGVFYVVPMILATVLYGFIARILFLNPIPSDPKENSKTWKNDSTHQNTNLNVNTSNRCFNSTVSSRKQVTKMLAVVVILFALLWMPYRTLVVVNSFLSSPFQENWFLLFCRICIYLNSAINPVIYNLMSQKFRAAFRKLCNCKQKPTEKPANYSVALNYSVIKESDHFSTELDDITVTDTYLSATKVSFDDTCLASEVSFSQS

On to `C=CC1CC=CCC1` (configuration not stated), for which the Potency entry in test [1], in test [2], in test [3], in test [4], in test [9] and in test [10] was “inactive” throughout. Further, the Potency result in test [11], in test [12], in test [13], in test [14] and in [15] was “inactive” each time. Moreover, the call in [5], in test [6], in test [7] and in [8] was inactive.
In the case of `ClCCOCOCCCl`, the Potency result in [1], in test [2], in test [16], in [9], in test [10] and in [11] was “inactive” throughout. In addition, the Potency entry in test [12], in test [13], in test [17] and in test [14] was “inactive” in each case. The result in [5], in [6], in test [7] and in test [8] was inactive.
For the compound `O=[N+]([O-])c1ccc(CBr)cc1`, the Potency result in test [1], in test [2], in test [16], in test [9], in [10] and in test [11] was “inactive” each time. Besides, the Potency result in test [12], in test [13], in [17] and in test [14] was “inactive” in each case. Besides, the outcome in test [5], in [6], in test [7] and in [8] was inactive.
With `CCC(C)n1c(=O)[nH]c(C)c(Br)c1=O` (configuration not stated), the Potency result in test [1], in [2], in test [16], in test [4], in [9] and in test [10] was “inactive” throughout. Also, the Potency entry in [11], in test [12], in [13], in [17] and in test [15] was “inactive” throughout. The result in test [6], in test [7] and in test [8] was inactive.
For the compound `C=C(C)CN(CC)c1c([N+](=O)[O-])cc(C(F)(F)F)cc1[N+](=O)[O-]`, the Potency entry in test [1], in test [2], in test [16], in test [4], in test [9] and in test [10] was “inactive” throughout. Further, the Potency result in test [11], in test [12], in test [14] and in test [15] was “inactive” in each case. Further, the compound was called inactive in [5], in [6], in [7] and in test [8]. In addition, the Potency in [17] is 27.3 µM (active).
Take `O=C(Oc1ccc(Br)cc1)N1CCN2CCC1CC2`: the Potency entry in test [1], in [2], in test [3], in test [4], in [9] and in test [10] was “inactive” each time. The Potency entry in test [11], in test [12], in [13], in test [17] and in test [14] was “inactive” each time. Besides, the call in test [5], in test [6], in [7] and in test [8] was inactive.
For `Nc1cc2c3c(c1)C(c1ccccc1)=N[C@@H](NC(=O)c1cccnc1)C(=O)N3CC2`, the Potency result in test [1], in [2], in test [3], in [4], in test [9] and in test [10] was “inactive” throughout. Moreover, the Potency result in [12], in test [13], in [14] and in test [15] was “inactive” in each case. Further, the compound was called inactive in test [5] and in test [6]. Further, the Potency in test [17] is 61.1 µM (active).
Regarding `COc1cc(C[C@@H](C)N)c(OC)cc1C`, the Potency entry in test [1], in test [2], in test [16], in [10], in test [11] and in test [12] was “inactive” throughout. Moreover, the Potency result in test [13], in test [17], in test [14] and in [15] was “inactive” each time. Moreover, the compound was called inactive in [5], in test [6], in test [7] and in test [8].
Take `CCOC(=O)N(C)C(=O)CSP(=S)(OCC)OCC`: the Potency entry in [1], in test [2], in test [16], in test [4], in test [9] and in test [10] was “inactive” throughout. For the same compound, the Potency result in test [11], in test [12], in test [13] and in test [15] was “inactive” throughout. Also, the call in test [5] and in test [6] was inactive. Also, the Potency in [17] is 30.6 µM (active).
